Experimental data: ChEMBL document CHEMBL1961873, “Compounds: GSK PKIS; Assays: Nanosyn kinase panel” (2012)

Tests used:
[1] = target: T1, Serine/threonine-protein kinase Nek9 (Homo sapiens) (UniProt Q8TD19); settings: at 1 µM;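 further: each value is a mean percent inhibition of NEK9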
T1 sequence (whole entry): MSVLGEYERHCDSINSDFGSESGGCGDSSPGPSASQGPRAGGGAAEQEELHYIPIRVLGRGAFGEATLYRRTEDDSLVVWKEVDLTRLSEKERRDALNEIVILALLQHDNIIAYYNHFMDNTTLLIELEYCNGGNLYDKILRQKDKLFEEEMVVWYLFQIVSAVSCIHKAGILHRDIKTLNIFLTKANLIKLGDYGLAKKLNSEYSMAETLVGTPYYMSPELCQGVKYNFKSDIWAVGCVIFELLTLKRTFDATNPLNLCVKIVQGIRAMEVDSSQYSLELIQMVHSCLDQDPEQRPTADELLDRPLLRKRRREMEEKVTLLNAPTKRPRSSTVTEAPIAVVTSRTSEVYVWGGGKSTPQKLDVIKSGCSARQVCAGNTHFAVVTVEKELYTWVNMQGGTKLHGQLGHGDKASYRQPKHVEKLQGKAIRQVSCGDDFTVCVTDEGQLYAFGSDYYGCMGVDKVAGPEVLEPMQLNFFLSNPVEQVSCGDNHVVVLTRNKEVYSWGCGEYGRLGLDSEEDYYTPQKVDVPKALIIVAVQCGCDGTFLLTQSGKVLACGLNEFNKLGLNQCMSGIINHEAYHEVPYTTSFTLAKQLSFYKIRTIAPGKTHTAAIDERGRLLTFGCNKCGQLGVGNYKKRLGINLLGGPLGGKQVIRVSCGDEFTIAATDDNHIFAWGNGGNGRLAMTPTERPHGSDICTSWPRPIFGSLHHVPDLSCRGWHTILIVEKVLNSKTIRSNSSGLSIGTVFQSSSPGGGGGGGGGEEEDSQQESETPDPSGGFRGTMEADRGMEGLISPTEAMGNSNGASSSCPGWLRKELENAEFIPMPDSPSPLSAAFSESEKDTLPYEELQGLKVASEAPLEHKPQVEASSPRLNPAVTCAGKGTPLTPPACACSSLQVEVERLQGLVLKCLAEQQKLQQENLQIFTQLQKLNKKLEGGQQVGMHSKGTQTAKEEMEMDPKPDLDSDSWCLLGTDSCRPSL

[2] = target: Serine/threonine-protein kinase PLK1 (Homo sapiens) (UniProt P53350); settings: at 0.1 µM
[3] = target: Serine/threonine-protein kinase PLK1 (Homo sapiens) (UniProt P53350); settings: at 1 µM
[4] = target: T2, Dual specificity protein kinase TTK (Homo sapiens) (UniProt P33981); settings: at 0.1 µM
T2 sequence (whole entry): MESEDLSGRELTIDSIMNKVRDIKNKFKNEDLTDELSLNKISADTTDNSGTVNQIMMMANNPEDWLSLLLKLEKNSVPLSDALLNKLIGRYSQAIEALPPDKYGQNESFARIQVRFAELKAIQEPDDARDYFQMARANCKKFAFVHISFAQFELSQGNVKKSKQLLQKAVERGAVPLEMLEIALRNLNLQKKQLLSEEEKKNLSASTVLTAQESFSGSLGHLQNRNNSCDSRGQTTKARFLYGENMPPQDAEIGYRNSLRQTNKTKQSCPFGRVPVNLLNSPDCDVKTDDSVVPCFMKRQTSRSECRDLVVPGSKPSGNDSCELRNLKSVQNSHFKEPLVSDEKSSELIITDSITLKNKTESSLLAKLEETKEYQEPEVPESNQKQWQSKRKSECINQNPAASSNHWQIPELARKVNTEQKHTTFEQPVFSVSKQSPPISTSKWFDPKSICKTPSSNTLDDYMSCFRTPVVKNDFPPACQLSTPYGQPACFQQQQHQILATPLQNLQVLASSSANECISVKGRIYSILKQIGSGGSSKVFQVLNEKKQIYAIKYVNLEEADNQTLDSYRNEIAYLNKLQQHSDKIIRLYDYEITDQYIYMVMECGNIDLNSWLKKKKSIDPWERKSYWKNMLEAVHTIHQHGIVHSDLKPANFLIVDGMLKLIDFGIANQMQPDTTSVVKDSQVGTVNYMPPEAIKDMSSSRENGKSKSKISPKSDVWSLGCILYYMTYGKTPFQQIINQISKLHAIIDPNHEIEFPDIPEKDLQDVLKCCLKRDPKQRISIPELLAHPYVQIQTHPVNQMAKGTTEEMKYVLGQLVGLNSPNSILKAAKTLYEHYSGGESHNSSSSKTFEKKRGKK

[5] = test system: T3, Receptor-type tyrosine-protein kinase FLT3 (Homo sapiens), P36888 [D835Y]; settings: at 1 µM
T3 sequence (whole entry): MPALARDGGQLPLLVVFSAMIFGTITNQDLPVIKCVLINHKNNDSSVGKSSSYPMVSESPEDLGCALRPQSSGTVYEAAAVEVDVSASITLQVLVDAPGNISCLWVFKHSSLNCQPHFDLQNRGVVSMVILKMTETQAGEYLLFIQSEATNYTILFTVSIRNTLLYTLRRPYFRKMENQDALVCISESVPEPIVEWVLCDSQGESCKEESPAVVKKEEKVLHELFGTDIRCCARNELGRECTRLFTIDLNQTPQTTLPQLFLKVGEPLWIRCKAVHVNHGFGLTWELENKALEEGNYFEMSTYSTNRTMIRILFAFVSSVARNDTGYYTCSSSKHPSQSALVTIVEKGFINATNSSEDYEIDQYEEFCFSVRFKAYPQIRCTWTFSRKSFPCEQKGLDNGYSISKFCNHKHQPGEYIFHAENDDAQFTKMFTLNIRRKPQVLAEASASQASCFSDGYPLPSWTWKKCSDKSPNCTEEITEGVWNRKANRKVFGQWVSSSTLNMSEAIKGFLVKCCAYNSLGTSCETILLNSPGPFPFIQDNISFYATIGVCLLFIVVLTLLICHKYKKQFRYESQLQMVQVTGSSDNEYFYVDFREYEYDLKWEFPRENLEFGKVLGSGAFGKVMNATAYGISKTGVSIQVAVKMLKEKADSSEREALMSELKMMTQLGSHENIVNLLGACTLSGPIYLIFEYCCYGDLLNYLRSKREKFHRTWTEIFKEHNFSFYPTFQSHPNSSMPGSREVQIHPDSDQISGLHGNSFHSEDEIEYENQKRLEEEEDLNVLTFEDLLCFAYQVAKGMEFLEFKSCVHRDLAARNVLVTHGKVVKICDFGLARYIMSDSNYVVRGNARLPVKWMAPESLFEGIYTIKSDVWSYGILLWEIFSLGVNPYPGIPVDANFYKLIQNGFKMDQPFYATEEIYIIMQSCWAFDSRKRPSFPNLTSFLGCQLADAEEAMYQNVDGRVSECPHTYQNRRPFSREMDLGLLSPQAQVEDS

[6] = target: Vascular endothelial growth factor receptor 3 (Homo sapiens) (UniProt P35916); settings: at 0.1 µM
Vascular endothelial growth factor receptor 3 (Homo sapiens), sequence (P35916 whole entry): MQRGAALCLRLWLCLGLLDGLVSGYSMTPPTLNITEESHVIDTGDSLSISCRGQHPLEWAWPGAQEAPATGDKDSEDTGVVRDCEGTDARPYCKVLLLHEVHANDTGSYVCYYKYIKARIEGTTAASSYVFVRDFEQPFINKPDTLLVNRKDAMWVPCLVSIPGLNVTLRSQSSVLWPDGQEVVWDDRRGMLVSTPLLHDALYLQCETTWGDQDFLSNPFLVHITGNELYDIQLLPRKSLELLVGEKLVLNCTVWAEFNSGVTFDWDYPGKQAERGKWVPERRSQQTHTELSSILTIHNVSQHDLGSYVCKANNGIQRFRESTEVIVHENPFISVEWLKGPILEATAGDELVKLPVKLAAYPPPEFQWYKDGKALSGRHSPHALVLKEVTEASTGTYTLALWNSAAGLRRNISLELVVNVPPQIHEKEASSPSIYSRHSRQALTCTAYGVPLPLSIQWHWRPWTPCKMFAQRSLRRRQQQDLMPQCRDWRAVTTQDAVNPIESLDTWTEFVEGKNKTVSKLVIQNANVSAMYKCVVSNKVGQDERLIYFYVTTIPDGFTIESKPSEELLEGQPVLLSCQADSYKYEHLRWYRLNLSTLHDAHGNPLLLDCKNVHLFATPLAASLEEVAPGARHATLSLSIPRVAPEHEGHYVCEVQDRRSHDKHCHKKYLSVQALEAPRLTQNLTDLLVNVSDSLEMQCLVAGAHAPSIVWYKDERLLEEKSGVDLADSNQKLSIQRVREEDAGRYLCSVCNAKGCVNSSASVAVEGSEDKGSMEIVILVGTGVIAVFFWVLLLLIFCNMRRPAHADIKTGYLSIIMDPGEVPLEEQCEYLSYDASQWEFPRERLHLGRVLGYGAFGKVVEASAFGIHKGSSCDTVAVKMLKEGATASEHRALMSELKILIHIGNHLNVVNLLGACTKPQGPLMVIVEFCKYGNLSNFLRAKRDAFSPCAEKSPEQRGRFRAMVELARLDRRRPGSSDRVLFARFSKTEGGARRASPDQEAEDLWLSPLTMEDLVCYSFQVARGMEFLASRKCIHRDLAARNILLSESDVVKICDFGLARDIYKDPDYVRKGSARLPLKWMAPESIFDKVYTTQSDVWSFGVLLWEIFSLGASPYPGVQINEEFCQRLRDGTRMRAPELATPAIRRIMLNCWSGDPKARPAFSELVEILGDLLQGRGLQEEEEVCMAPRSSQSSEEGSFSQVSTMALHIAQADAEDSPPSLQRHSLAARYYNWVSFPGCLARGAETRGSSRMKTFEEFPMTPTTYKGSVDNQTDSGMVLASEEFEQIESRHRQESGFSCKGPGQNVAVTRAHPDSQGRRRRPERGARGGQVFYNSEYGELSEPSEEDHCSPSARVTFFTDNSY

[7] = target: Vascular endothelial growth factor receptor 3 (Homo sapiens) (UniProt P35916); settings: at 1 µM
[8] = target: Macrophage colony-stimulating factor 1 receptor (Homo sapiens) (UniProt P07333); settings: at 0.1 µM
Macrophage colony-stimulating factor 1 receptor (Homo sapiens), sequence (P07333 whole entry): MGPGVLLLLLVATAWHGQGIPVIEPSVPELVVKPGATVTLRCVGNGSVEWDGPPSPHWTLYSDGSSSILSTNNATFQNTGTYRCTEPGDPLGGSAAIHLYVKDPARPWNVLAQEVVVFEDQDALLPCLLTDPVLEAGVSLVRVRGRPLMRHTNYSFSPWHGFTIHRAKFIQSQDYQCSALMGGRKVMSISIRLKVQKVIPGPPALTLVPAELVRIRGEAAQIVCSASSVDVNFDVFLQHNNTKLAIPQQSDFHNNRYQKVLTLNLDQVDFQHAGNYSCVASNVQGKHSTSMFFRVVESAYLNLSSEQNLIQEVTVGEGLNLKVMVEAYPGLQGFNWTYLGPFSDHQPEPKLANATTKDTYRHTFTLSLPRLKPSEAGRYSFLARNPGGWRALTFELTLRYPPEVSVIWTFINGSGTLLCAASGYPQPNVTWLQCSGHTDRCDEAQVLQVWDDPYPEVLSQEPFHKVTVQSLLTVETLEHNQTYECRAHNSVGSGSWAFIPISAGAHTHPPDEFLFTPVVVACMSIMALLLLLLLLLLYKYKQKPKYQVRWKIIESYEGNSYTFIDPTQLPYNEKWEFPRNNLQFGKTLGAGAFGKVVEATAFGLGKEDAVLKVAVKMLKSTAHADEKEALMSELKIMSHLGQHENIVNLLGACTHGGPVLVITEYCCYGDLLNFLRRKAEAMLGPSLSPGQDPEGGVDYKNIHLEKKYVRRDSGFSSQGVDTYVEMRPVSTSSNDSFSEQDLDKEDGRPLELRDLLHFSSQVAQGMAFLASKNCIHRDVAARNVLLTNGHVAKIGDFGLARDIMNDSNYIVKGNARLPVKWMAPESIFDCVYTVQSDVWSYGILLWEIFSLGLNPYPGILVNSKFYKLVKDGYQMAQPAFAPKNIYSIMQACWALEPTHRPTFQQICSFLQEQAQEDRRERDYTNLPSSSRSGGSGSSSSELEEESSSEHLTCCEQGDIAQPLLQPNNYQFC

[9] = target: Macrophage colony-stimulating factor 1 receptor (Homo sapiens) (UniProt P07333); settings: at 1 µM
[10] = target: Tyrosine-protein kinase Fyn (Homo sapiens) (UniProt P06241); settings: at 0.1 µM
Tyrosine-protein kinase Fyn (Homo sapiens), sequence (P06241 2-537 limits assumed): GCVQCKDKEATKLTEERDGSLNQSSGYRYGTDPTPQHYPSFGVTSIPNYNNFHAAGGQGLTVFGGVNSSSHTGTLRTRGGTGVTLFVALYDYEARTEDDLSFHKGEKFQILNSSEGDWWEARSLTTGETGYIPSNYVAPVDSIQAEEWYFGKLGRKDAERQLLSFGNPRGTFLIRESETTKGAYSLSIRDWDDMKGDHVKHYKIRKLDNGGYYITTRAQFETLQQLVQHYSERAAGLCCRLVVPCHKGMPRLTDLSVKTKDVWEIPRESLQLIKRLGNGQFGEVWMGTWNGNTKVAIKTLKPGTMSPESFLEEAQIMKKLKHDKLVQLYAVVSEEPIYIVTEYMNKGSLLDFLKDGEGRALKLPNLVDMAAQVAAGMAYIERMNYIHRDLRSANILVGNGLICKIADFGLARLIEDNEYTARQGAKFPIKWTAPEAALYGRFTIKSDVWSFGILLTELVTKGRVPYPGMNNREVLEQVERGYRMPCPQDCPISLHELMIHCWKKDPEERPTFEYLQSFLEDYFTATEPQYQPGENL

[11] = target: Tyrosine-protein kinase Fyn (Homo sapiens) (UniProt P06241); settings: at 1 µM
[12] = target: Tyrosine-protein kinase HCK (Homo sapiens) (UniProt P08631); settings: at 0.1 µM
Tyrosine-protein kinase HCK (Homo sapiens), sequence (P08631 2-526 limits assumed): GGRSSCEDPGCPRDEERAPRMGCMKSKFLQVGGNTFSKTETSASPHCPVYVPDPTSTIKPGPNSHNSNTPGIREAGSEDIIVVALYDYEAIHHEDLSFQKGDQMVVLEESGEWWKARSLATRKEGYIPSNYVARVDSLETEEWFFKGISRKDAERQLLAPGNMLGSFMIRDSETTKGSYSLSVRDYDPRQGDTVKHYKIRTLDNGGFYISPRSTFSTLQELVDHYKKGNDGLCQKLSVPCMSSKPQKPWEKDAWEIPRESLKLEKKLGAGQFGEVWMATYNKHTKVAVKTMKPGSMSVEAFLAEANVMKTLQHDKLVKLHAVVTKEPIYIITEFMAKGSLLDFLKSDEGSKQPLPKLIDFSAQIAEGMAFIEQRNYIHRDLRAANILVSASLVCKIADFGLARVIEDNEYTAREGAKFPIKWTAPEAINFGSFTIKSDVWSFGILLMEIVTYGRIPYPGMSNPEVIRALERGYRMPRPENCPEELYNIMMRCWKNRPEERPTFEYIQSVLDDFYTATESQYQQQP

[13] = target: Tyrosine-protein kinase HCK (Homo sapiens) (UniProt P08631); settings: at 1 µM
[14] = target: Insulin-like growth factor 1 receptor (Homo sapiens) (UniProt P08069); settings: at 0.1 µM
[15] = target: Insulin-like growth factor 1 receptor (Homo sapiens) (UniProt P08069); settings: at 1 µM
[16] = target: Insulin receptor (Homo sapiens) (UniProt P06213); settings: at 0.1 µM
Insulin receptor (Homo sapiens), sequence (P06213 28-758 limits assumed): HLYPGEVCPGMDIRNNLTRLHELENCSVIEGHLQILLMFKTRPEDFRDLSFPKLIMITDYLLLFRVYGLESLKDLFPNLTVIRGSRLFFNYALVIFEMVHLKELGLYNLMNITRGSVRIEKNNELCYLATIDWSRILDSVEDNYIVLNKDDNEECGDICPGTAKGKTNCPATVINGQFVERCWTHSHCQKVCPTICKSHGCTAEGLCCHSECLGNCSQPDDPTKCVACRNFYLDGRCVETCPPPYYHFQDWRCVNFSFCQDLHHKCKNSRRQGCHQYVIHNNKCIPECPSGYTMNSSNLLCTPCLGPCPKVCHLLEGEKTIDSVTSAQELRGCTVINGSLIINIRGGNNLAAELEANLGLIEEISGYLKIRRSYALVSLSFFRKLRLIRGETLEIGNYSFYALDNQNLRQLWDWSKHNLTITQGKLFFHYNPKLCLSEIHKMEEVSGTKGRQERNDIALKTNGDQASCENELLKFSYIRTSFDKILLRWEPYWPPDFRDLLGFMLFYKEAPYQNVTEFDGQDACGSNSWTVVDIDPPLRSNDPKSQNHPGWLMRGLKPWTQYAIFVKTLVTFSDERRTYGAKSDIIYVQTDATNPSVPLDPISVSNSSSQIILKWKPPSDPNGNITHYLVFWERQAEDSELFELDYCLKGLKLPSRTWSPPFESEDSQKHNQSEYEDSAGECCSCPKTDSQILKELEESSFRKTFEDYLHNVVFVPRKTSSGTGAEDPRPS
Insulin receptor (Homo sapiens), sequence (P06213 763-1382 limits assumed): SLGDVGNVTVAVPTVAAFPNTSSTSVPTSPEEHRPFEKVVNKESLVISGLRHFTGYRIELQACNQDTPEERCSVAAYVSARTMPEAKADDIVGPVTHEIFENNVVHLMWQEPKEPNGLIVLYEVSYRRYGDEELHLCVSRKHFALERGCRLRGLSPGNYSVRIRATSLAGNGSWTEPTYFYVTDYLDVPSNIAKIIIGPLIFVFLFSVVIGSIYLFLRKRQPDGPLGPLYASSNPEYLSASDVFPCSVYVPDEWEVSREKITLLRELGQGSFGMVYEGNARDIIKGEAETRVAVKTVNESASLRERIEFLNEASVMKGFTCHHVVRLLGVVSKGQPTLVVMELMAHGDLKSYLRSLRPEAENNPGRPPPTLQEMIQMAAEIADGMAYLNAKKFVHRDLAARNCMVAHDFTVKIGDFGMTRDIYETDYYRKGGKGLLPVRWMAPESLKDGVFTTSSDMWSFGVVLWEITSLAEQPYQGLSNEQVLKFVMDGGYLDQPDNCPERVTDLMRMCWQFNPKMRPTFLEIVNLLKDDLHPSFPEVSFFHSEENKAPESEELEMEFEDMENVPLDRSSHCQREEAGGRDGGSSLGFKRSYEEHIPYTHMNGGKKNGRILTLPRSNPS

[17] = target: Insulin receptor (Homo sapiens) (UniProt P06213); settings: at 1 µM
[18] = target: Insulin receptor-related protein (Homo sapiens) (UniProt P14616); settings: at 0.1 µM
[19] = target: Insulin receptor-related protein (Homo sapiens) (UniProt P14616); settings: at 1 µM
[20] = target: T4, Tyrosine-protein kinase ITK/TSK (Homo sapiens) (UniProt Q08881); settings: at 0.1 µM;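 further: mean percent inhibition of ITK from the GSK PKIS screen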
T4 sequence (whole entry): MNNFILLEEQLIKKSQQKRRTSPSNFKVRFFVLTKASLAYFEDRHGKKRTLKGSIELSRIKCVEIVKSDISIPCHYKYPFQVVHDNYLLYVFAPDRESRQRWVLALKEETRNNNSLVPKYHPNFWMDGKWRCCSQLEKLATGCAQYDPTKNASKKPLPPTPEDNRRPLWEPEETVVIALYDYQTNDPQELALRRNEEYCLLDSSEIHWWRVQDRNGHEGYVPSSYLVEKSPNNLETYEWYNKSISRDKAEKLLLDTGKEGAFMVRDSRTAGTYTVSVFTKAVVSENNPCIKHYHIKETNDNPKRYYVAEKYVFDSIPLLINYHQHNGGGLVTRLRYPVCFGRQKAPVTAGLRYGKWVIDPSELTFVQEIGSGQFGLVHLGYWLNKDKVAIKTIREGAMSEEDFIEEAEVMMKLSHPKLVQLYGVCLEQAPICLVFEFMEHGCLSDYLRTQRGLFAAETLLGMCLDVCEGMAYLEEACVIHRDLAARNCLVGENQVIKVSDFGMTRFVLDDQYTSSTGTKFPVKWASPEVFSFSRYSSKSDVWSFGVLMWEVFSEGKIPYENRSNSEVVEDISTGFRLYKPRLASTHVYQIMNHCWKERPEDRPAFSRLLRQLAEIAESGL

Structure (SMILES)	inhibition [1] [%]	inhibition [2] [%]	inhibition [3] [%]	inhibition [4] [%]	inhibition [5] [%]	inhibition [6] [%]	inhibition [7] [%]	inhibition [8] [%]	inhibition [9] [%]	inhibition [10] [%]	inhibition [11] [%]	inhibition [12] [%]	inhibition [13] [%]	inhibition [14] [%]	inhibition [15] [%]	inhibition [16] [%]	inhibition [17] [%]	inhibition [18] [%]	inhibition [19] [%]	inhibition [20] [%]
NS(=O)(=O)c1ccc(-c2ccc3c(NC(=O)C4CC4)n[nH]c3c2)cc1	3.68	2.16	2.23	2.82	8.24	0.96	1.51	0.18	1.78	1.45	2.42	4.22	9.28	0.89	1.61	1.23	2.43	3.82	2.73	1.9
Nc1nonc1-c1nc2cnccc2n1C1CCCCC1	-2.86	-2.48	-0.5	-1.57	19.7	4.11	16.7	27.4	76.3	2.06	4.39	-1	0.66	-3.43	-0.98	-0.54	-0.22	-2.35	-3.62	-0.34
NS(=O)(=O)c1ccc(N/C=C2\C(=O)Nc3ccc4ncsc4c32)cc1	22.4	4.2	4.96	40.1	81.1	38.2	93.1	29.5	58.6	2.85	9.66	9.53	28.9	16	19.4	0.99	11.7	0.69	4.17	1.17
